According to PubChem BioAssay (NCI):
About 83,000 compounds went through this panel and 20% of them were active in at least one assay; those are over-represented in the sample as a whole.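 Values shown are percent growth following 48 h exposure of cells in 96-well plates to a single concentration of compound; below 10 was considered active.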 The source made the active and inactive calls.

Legend:
Assay in all cases: NCI-60 one-dose screen, 48 h (100 = growth as untreated, 0 = no growth, -100 = all killed)
Settings in all cases: 10 µM unless noted
[1] = tested on: DU-145 prostate
[2] = tested on: K-562 leukemia
[3] = tested on: MALME-3M melanoma
[4] = tested on: MDA-MB-231 breast
[5] = tested on: RXF 393 renal
[6] = tested on: SF-268 CNS
[7] = tested on: SF-295 CNS
[8] = tested on: SF-539 CNS
[9] = tested on: UACC-257 melanoma
[10] = tested on: M14 melanoma
[11] = tested on: HCT-15 colon
[12] = tested on: HT29 colon
[13] = tested on: SNB-75 CNS
[14] = tested on: SNB-19 CNS
[15] = tested on: U251 CNS
[16] = tested on: SK-MEL-5 melanoma
[17] = tested on: UACC-62 melanoma
[18] = tested on: LOX IMVI melanoma
[19] = tested on: SK-MEL-28 melanoma
[20] = tested on: PC-3 prostate

Measured: growth

COc1ccc2c(c1)C(=O)/C(=C/c1ccc(OCC(=O)Nc3nccs3)cc1)O2
inactive: [4] 46.2% | [5] 31.8% | [7] 57.5% | [9] 84.9% | [10] 37.3% | [11] 76.2% | [14] 78.6% | [16] 100% | [17] 74.2% | [19] 103%
active: [1] -37.4% | [2] -27.3% | [3] -42.2% | [6] -68.5% | [8] -85% | [12] 3.69% | [13] -90.7% | [15] 4.62% | [18] -58.2%

CN(C)c1ccc(/C=C/C(=O)c2cccc(Nc3nc(Nc4ccccc4)nc(Nc4ccccc4)n3)c2)cc1
inactive: [1] 99.4% | [2] 67.7% | [3] 88.2% | [4] 81.8% | [5] 77.5% | [6] 97.2% | [7] 129% | [8] 87.9% | [9] 110% | [10] 91.5% | [11] 80.5% | [12] 53.8% | [15] 91.5% | [20] 81.7% | [16] 69.5% | [17] 91.2% | [18] 88.7% | [19] 75%
active: [13] 5.3%

c1ccc2c(c1)nc(CN1CCOCC1)n1cc(N3CCCC3)nc21
inactive: [1] 106% | [2] 67.8% | [3] 96.9% | [4] 104% | [5] 95% | [6] 110% | [7] 112% | [8] 91.5% | [9] 99.1% | [10] 107% | [11] 97.3% | [12] 111% | [13] 89.7% | [14] 102% | [15] 102% | [16] 98% | [17] 100% | [18] 102% | [19] 118%

COc1ccc(-c2cc(-c3cc(OC)c(OC)c(OC)c3)c(C#N)c(N3CCOCC3)n2)cc1O
inactive: [1] 59% | [3] 126% | [4] 49.8% | [5] 41.3% | [6] 49.6% | [7] 41.6% | [8] 37.9% | [9] 90.3% | [10] 67.5% | [11] 23.5% | [12] 108% | [13] 30.1% | [14] 52.3% | [15] 51.1% | [16] 60.8% | [17] 89.9% | [18] 13.7% | [19] 60%
active: [2] 2.4%

O=[N+]([O-])c1ccc(C2CC(c3ccccc3)=Nc3ccccc3S2)cc1 (stereo not drawn)
inactive: [1] 107% | [2] 32.4% | [3] 107% | [4] 101% | [5] 116% | [6] 98% | [7] 119% | [8] 101% | [9] 108% | [10] 104% | [11] 97.6% | [12] 97.4% | [13] 57.2% | [14] 85.8% | [15] 62.5% | [16] 87.5% | [17] 84.7% | [18] 64.3% | [19] 116%

COc1ccc2c(c1)O/C(=C\c1cccc(OCC(=O)Nc3nc(C)c(C)s3)c1)C2=O
inactive: [4] 21.2% | [9] 88.5% | [11] 94.1% | [14] 88.5% | [16] 111% | [17] 81.7% | [19] 84.8%
active: [1] -96.2% | [2] -41.3% | [3] -54% | [5] -66.3% | [6] -55.4% | [7] -80.2% | [8] -78.9% | [10] -15.1% | [12] -29.9% | [13] -63.1% | [15] -64.5% | [18] -68%

c1ccc(Nc2nc(-c3ccccn3)cs2)nc1
active: [3] 9.26% | [5] -18.8% | [8] 0.697% | [10] -32.8% | [15] 7.62% | [17] -14.6% | [18] 1.84%
inactive: [1] 26.5% | [2] 17.2% | [4] 38.9% | [6] 20.7% | [7] 11.9% | [9] 11.5% | [11] 20.1% | [12] 27.4% | [13] 42.7% | [14] 18.6% | [16] 11% | [19] 50.3%

NC(=S)Nc1cccc(O)c1
inactive: [1] 121% | [2] 106% | [3] 102% | [4] 96.7% | [5] 120% | [6] 109% | [7] 100% | [8] 95.8% | [9] 92.9% | [10] 98.4% | [11] 88.3% | [12] 103% | [13] 83.8% | [14] 99.3% | [15] 95.5% | [16] 106% | [17] 90.5% | [18] 87.8% | [19] 110%

O=C1N=c2cc3c(cc2=C/C1=C/c1sc(=S)n(CCc2ccc(O)cc2)c1O)OCCO3
active: [2] 6.11% | [11] 9.98% | [18] 3.28%
inactive: [1] 80.6% | [3] 36.7% | [4] 24.8% | [5] 92.9% | [6] 91.7% | [7] 101% | [8] 95.8% | [9] 90.3% | [10] 27.8% | [12] 21.2% | [13] 61.4% | [14] 22.9% | [15] 17.8% | [16] 83.3% | [17] 20.7% | [19] 38.7%

O=C(Nc1ccccc1)Nc1cccc(Oc2nnc(Cl)c3ccccc23)c1
active: [3] -29.6% | [5] -3.63% | [8] -22% | [13] -42% | [14] 9.64% | [15] 4.84%
inactive: [1] 39% | [2] 51.6% | [4] 32.1% | [6] 25.9% | [7] 31.2% | [9] 22% | [10] 46.3% | [11] 36.4% | [12] 23.8% | [16] 32.9% | [17] 41.3% | [18] 32.1% | [19] 44.2%

Fc1ccc(CNc2c3ccccc3nc3ccccc23)cc1F
inactive: [1] 39.5% | [2] 12.3% | [3] 50.7% | [4] 34.8% | [6] 57.2% | [7] 29.8% | [8] 22.1% | [9] 65.1% | [10] 43.1% | [11] 18% | [12] 13.4% | [13] 66.2% | [14] 32.9% | [15] 30.3% | [16] 66.2% | [18] 12.5% | [19] 82.4%
active: [5] 7.37%

COC(=O)c1c2c(c(C)[n+]([O-])c1C)C(=O)C(NCc1ccc(F)c(Cl)c1)=CC2=O
active: [2] 5.87% | [3] -93.5% | [4] 2.68% | [6] 9.33% | [8] 3.31% | [9] -69.3% | [10] -19.6% | [11] 8.29% | [12] 5% | [15] -20.4% | [20] 5.89% | [16] -71.6% | [17] -42% | [18] 9.57%
inactive: [1] 36.2% | [5] 36.2% | [7] 39% | [13] 109% | [19] 57.9%

O=c1[nH]c2ccccc2n1C1CCN(CCOc2ccccc2)CC1
inactive: [1] 73.4% | [2] 11.4% | [3] 99.9% | [4] 91.3% | [5] 28% | [6] 92.8% | [7] 76.9% | [8] 106% | [9] 95.1% | [10] 97% | [11] 85.1% | [12] 99.4% | [13] 80.5% | [15] 88.9% | [20] 58.9% | [16] 95.6% | [17] 86% | [18] 95.2% | [19] 102%

Cc1c(C)c2c(c(C)c1OCC(=O)O)CC[C@@](C)(CCC[C@@H](C)CCC[C@@H](C)CCCC(C)C)O2
active: [1] 6.97% [50 µM] | [2] 6.54% [50 µM] | [3] -35.8% [50 µM] | [4] -2.79% [50 µM] | [5] -34.5% [50 µM] | [6] -5.58% [50 µM] | [8] -7.25% [50 µM] | [10] -19.2% [50 µM] | [11] -28.5% [50 µM] | [12] 6.19% [50 µM] | [15] -30.3% [50 µM] | [20] -16% [50 µM] | [16] -77.1% [50 µM] | [17] -75.2% [50 µM] | [18] -83.9% [50 µM] | [19] -15.1% [50 µM]
inactive: [7] 35.8% [50 µM] | [9] 38.7% [50 µM] | [13] 67.6% [50 µM]

CCN(CC)Cc1cccc(C(=O)OC)c1
inactive: [1] 111% | [2] 110% | [3] 95.3% | [4] 100% | [5] 105% | [6] 104% | [7] 97.8% | [8] 94% | [9] 73.4% | [10] 91.7% | [11] 102% | [12] 106% | [13] 87.9% | [15] 96.3% | [20] 78.1% | [16] 97.1% | [17] 103% | [18] 94.1% | [19] 104%

Cc1ccccc1NC(=O)N/C(N)=N/c1nc(C)c(C)s1
inactive: [1] 11.2% | [3] 57.1% | [4] 50.9% | [6] 59.5% | [9] 67.8% | [10] 24% | [11] 26.4% | [12] 16.6% | [15] 21.3% | [20] 30.6% | [16] 40.5% | [17] 42.7% | [18] 37.8% | [19] 60.7%
active: [2] 9.17% | [5] 0.637% | [7] 8.66% | [8] -26% | [13] -33.2%
